Molecules are shown by their SMILES. The panel holds about 83,000 compounds, 20% with a hit somewhere; the sample as a whole holds those more often.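 For each line, cells grew in 96-well plates with the test compound present at a single concentration for 48 hours.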 Values without a mark were called inactive. How the source made its calls: active means growth percent below 10; inactive means the rest.

Here are results for 5 compounds from PubChem BioAssay (NCI).

The experiment has as its system MDA-MB-468 breast. Nature of the experiment: NCI-60 one-dose screen, 48 h (100 = growth as untreated, 0 = no growth, -100 = all killed). The note with it: 10 µM unless noted.
As to `O=C(O)c1cccc([N+](=O)[O-])c1/C=C/c1ccccc1`, the growth is 102%.
In the case of `Cc1cc2ccccc2c[n+]1CC(=O)c1ccc(-c2ccccc2)cc1` it was 13.3%; in that of `CCN(CC)N=Nc1nn(C(=O)Nc2ccc(Cc3ccccc3)cc2)c2ccc(Cl)cc12`, 101%; in that of `CC1CCC2(C(=O)O)CCC3(C)C(=CCC4C5(C)CCC(O)C(C)(C)C5CCC43C)C2C1C` (stereo not given), 24.5%.
For the compound `C=C(C)[C@@H]1CC[C@]2(C)[C@H](CC(=O)N[C@H]3[C@@H]4C[C@](C)(C(=O)OC)CC[C@]4(C)CC[C@]32C)[C@@]1(C)CCC#N`, the growth was 83.3%.
